In PubChem BioAssay one finds z-score and composite z-score data, which are given here for 6 compounds.

Assay [1] can be described thus: compound effects on lung adenocarcinoma cell viability – A549, calcein-AM fluorescence, 48 h, basal, profiling panel (AID 1162). Further: test concentration not given here. As to conditions: higher = more signal.
The nature of assay [2]: compound effects on differentiated 3T3-L1 adipocyte viability – cell-based, 3T3-L1 adipocytes, calcein-AM fluorescence, 48 h, basal, profiling panel (AID 1163). Further: test concentration not given here. As to conditions: 3T3-L1 adipocytes viability, higher = more signal.
Assay [3] in a line: compound effects on hepatocellular carcinoma cell viability – HepG2, calcein-AM fluorescence, 48 h, basal, profiling panel (AID 1164). Further: test concentration not given here. As to conditions: higher = more signal.
Assay [4] is described as follows: compound effects on multiple myeloma cell viability – MM1S, calcein-AM fluorescence, 48 h, basal, profiling panel (AID 1165). Further: test concentration not given here. As to conditions: higher = more signal.
The nature of assay [5]: calcein-AM signal in unstimulated myeloma cells – cell-based, calcein-AM fluorescence, 48 h, PK04 Diversity Set, profiling panel (AID 1166).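 Further: cells grown under basal conditions without added stimulus; test concentration not given here.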 As to conditions: RPMI8226 myeloma viability, higher = more signal.
Assay [6] in a line: JC-1 mitochondrial signal, unstimulated HepG2 cells – cell-based, JC-1 fluorescence, 24 h, 100 nL compound, profiling panel (AID 1167). Further: test concentration not given here. As to conditions: HepG2 mitochondrial potential, higher = more signal.
Assay [7] in a line: JC-1 mitochondrial signal, unstimulated adipocytes – cell-based, JC-1 fluorescence, 3T3-L1 adipocytes, 24 h, 100 nL compound, profiling panel (AID 1168). Further: test concentration not given here. As to conditions: JC-1 mitochondrial fluorescence, higher = more signal, called active from +8 up or from −8 down.
Assay [8] in a line: JC-1 mitochondrial signal, unstimulated myeloma cells – cell-based, JC-1 fluorescence, RPMI8226, 24 h, 100 nL compound, profiling panel (AID 1169). Further: test concentration not given here. As to conditions: JC-1 mitochondrial potential fluorescence, higher = more signal.
A short description of assay [9]: JC-1 mitochondrial signal, unstimulated MM1S myeloma – cell-based, JC-1 fluorescence, 24 h, 100 nL compound, profiling panel (AID 1170). Further: test concentration not given here. As to conditions: MM1S mitochondrial potential, higher = more signal.
A short description of assay [10]: resazurin metabolic signal in A549 cells – cell-based, resazurin fluorescence, 24 h, PK04 Diversity Set, profiling panel (AID 1171). Further: test concentration not given here. As to conditions: A549 viability, higher = more signal, called active from +8 up or from −8 down. On the technique in general: Alamar Blue is a resazurin reagent that responds to reducing activity.
The nature of assay [11]: resazurin metabolic signal in HepG2 cells – cell-based, resazurin fluorescence, 24 h, PK04 Diversity Set, profiling panel (AID 1172). Further: test concentration not given here. As to conditions: HepG2 viability, higher = more signal.
Assay [12] is described as follows: budding yeast growth changes without added modifier – OD600, strain BY4716, 24 h, basal condition, primary screen (AID 1173). As to conditions: S. cerevisiae BY4716 growth, OD600, 24 h; higher = more signal, called active from +8 up or from −8 down.
The nature of assay [13]: viability profiling in MM1S myeloma cells – cell-based, resazurin fluorescence, basal, 24 h, PK04 Diversity Set, profiling panel (AID 1174). Further: test concentration not given here. As to conditions: higher = more signal, called active from +8 up or from −8 down.
Assay [14] concerns the target Dihydroorotate dehydrogenase (quinone), mitochondrial (Plasmodium falciparum (isolate 3D7)) (UniProt Q08210). Kind of assay: inhibition of P. falciparum DHODH – biochemical, C-terminal His tag, absorbance 600 nm, primary screen (AID 1175).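 Further: recombinant parasite enzyme with a five histidine tag at its C terminus; test concentration not given here.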 As to conditions: PfDHODH enzyme, DCIP absorbance 600 nm; higher = more signal, called active from +8 up or from −8 down.
Assay [15] can be described thus: inhibition of PAO1 biofilm formation – strain PAO1, LB-PBS medium, absorbance 600 nm, primary screen (AID 1176). Further: test concentration not given here. As to conditions: P. aeruginosa PAO1 growth/biofilm, A600, 12 h; higher = more signal.
Assay [16] is described as follows: growth modulation of vineyard yeast isolate – strain RM11-1a, OD600, basal, 24 h, primary screen (AID 1177).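 Further: cultures grown under basal conditions with no added stressor; test concentration not given here.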 As to conditions: S. cerevisiae RM11-1a growth, OD600, 24 h; higher = more signal, called active from +8 up or from −8 down.
The nature of assay [17]: growth of efflux-deficient E. coli DRC39 – strain DRC39, OD650, 24 h, E. coli filamentation inducers, primary screen (AID 1178).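 Further: growth measured as culture turbidity by optical density at 650 nm; test concentration not given here.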 As to conditions: E. coli DRC39 acrAB, higher = more signal, called active from +8 up or from −8 down.
Assay [18] can be described thus: growth of efflux-deficient E. coli DRC39 – strain DRC39, OD650, 48 h, E. coli filamentation inducers, primary screen (AID 1179).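 Further: screen aims at cell division blockers that make cells filament.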 As to conditions: E. coli DRC39 delta-acrAB growth, higher = more signal, called active from +8 up or from −8 down.
The nature of assay [19]: viability profiling in RPMI8226 myeloma cells – cell-based, resazurin fluorescence, basal, 24 h, PK04 Diversity Set, profiling panel (AID 1180).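 Further: RPMI8826 multiple myeloma cell line at 5000 cells per well; test concentration not given here.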 As to conditions: higher = more signal.
Assay [20] concerns the target E3 ubiquitin-protein ligase XIAP (Homo sapiens) (UniProt P98170). Kind of assay: small molecules binding XIAP protein – biophysical, small-molecule microarray, fluorescence 635 nm, primary screen (AID 1181).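 Further: score merges 667 nm emission and signal to noise over triplicate slides.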 As to conditions: higher = more signal.

The structures appear in SMILES notation. “And” between values parts separate entries of the source, which are not always exact repeats. Equal values may be shown once. The source made the active and inactive calls. Unless noted, how the calls were made is not given here.

Sequence of E3 ubiquitin-protein ligase XIAP (Homo sapiens) (P98170 whole entry, looked up): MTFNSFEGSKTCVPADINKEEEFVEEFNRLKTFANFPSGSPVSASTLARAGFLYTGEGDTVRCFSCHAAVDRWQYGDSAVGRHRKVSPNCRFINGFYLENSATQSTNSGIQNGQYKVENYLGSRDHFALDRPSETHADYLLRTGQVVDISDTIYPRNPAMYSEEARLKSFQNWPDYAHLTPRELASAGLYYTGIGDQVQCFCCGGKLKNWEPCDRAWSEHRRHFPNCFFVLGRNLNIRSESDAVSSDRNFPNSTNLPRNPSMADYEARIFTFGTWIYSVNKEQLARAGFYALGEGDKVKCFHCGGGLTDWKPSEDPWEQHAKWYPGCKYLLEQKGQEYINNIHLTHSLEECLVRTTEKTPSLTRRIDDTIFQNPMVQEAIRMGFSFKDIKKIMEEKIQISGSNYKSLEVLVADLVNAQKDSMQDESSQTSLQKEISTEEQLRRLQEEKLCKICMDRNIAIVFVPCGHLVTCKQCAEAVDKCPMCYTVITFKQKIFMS
Sequence of Dihydroorotate dehydrogenase (quinone), mitochondrial (Plasmodium falciparum (isolate 3D7)) (Q08210 whole entry, looked up): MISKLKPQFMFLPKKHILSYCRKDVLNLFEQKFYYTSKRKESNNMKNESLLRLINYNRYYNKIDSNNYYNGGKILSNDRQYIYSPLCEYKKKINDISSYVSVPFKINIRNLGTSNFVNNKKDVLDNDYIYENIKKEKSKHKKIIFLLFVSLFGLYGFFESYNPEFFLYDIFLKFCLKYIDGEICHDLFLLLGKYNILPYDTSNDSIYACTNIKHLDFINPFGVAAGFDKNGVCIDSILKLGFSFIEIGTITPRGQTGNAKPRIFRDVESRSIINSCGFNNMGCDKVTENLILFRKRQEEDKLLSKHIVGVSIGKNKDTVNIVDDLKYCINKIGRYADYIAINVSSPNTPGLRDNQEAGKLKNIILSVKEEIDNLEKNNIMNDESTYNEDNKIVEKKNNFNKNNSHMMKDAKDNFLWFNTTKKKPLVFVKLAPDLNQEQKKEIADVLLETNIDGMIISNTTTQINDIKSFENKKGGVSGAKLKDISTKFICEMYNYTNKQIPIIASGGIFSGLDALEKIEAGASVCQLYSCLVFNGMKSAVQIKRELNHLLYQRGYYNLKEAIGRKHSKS

As to `C=CCN(CCCC)C(=O)C1N(c2c(Cl)cccc2CO)C(=O)C2C(C(=O)O)C3C=CC21O3` (stereo not given), the z-score in [1] is -0.313 and -0.498; in assay [2], 1.21 and 1.63; in [3] it was -1.25 and -0.852; in assay [4], 0.96 and 0.468; in assay [5], -0.497 and -0.251; in assay [6], -1.04 and -0.518. Besides, the z-score was -0.291 (inactive) and 0.159 (inactive) in assay [7]; 0.0487 and -0.0566 in assay [8]; 0.488 and 0.599 in assay [9]; -0.822 (inactive) and -0.0069 (inactive) in assay [10]; -0.757 and -0.248 in assay [11]; 0.187 (inactive) and -0.602 (inactive) in assay [12]. In addition, the z-score in assay [13] is -1.9 (inactive) and -0.645 (inactive); in assay [15], -0.261 (inactive) and 0.497 (inactive); in assay [16], 0.561 (inactive) and 0.143 (inactive); in [17], -0.964 (inactive) and 0.22 (inactive); in assay [18], -0.881 (inactive) and -0.0006 (inactive); in [19], -0.813 and -0.285. In addition, the composite z-score is 0.82 (inactive) and -0.536 (inactive) in assay [14]; -0.0599 and 0.425 in assay [20].

Take `C=CCN(C(=O)C(c1cccs1)N(C(=O)/C=C\C(=O)O)C(C)(C)CO)C(C)(C)C` (stereo not given): the z-score was 0.923 and 0.435 in assay [1]; 0.373 and 0.179 in [2]; 1.24 and 1.74 in [3]; 0.151 and 1.58 in [4]; -0.161 and 0.234 in [5]; 1.04 and 1.38 in assay [6]. In addition, the z-score in assay [7] is 0.19 (inactive) and 0.713 (inactive); in assay [8], -0.82 and 0.0107; in [9], 0.0872 and 0.0595; in assay [10] it was -0.465 (inactive) and -0.596 (inactive); in [11] it was -0.432 and -0.115; in [12], -1.64 (inactive) and -0.838 (inactive). For the same compound, the z-score in [13] was 0.626 (inactive) and 0.391 (inactive); in [15], 0.454 (inactive) and -0.0837 (inactive); in [16], -1.86 (inactive) and -1.72 (inactive); in [17] it was 1.97 (inactive) and 0.291 (inactive); in assay [18], 2.07 (inactive) and 0.946 (inactive); in assay [19] it was 0.356 and 0.366. The composite z-score is -0.98 (inactive) and -0.499 (inactive) in assay [14]; -0.0669 and 0.0153 in assay [20].

Turning to `COC(=O)C1=C(C)N(Cc2ccccc2)C2=C3C(=O)CCC[C@@H]3[C@@](O)(C(=O)OC)C(=O)N2[C@@H]1c1ccccc1`, the z-score was 0.941 and 0.383 in assay [1]; 0.662 and -0.219 in assay [2]; 0.408 and -0.0984 in [3]; -2.99 in assay [4]; 0.28 and -2.5 in assay [5]; 1.07 and -0.0794 in [6]. In addition, the z-score in assay [7] is -0.512 (inactive) and 0.739 (inactive); in assay [8], 0.0423 and -0.467; in assay [9] it was 1.36 and -0.505; in assay [10], 0.477 (inactive) and 0.238 (inactive); in assay [11] it was 0.444 and 0.105; in [12], -2.18 (inactive) and -2.94 (inactive). For the same compound, the z-score in assay [13] was 0.478 (inactive) and 0.111 (inactive); in assay [15] it was -0.847 (inactive); in assay [16] it was -0.387 (inactive) and -0.728 (inactive); in assay [17], 0.875 (inactive) and 0.548 (inactive); in assay [18], 0.37 (inactive) and 0.0908 (inactive); in assay [19], 0.74 and 0.619. In addition, the composite z-score is -0.13 (inactive) and -0.103 (inactive) in assay [14]; -0.0601 and -0.0118 in assay [20].

Regarding `O=C(NN=C1C[C@@H](O)[C@@H](O)[C@@H]2[C@@H]3C(=O)N(Cc4ccc5c(c4)OCO5)C(=O)[C@@H]3CC[C@H]12)OCc1ccccc1`, the z-score in assay [1] was 0.356; in [2], -0.263; in [3] it was 0.339; in [4] it was 0.172; in assay [5] it was 0.102; in assay [6] it was 1.3. Moreover, the z-score in [7] was 0.415 (inactive); in assay [8], 0.559; in assay [9], -1.79; in assay [10], -0.31 (inactive); in assay [11], -0.0124; in [12], 0.0375 (inactive). Also, the z-score was -0.203 (inactive) in [13]; -0.437 (inactive) in assay [15]; 0.273 (inactive) in assay [16]; 0.883 (inactive) in assay [17]; 1.4 (inactive) in [18]; -0.2 in assay [19]. Besides, the composite z-score in assay [14] was -1.62 (inactive); in [20], 0.106.

With `C=CCN(C(=O)C(c1cccs1)N(C(=O)/C=C\C(=O)O)c1c(Cl)cccc1CO)C(C)(C)C` (stereo not given), the z-score in assay [1] was 0.422 and -0.237; in assay [2], 0.0699 and -0.221; in assay [3], -0.0685 and 0.369; in [4] it was 0.221 and 0.0812; in assay [5] it was -0.511 and -0.202; in [6], -0.99 and -0.519. Besides, the z-score in [7] is 0.563 (inactive) and 0.497 (inactive); in assay [8] it was -0.639 and -0.0626; in assay [9] it was 0.923 and 0.231; in [10], -0.493 (inactive) and -0.643 (inactive); in assay [11], -0.842 and -0.839; in [12] it was 0.0318 (inactive) and -0.393 (inactive). In addition, the z-score in [13] is -0.525 (inactive) and -0.895 (inactive); in [15] it was -0.304 (inactive) and -0.677 (inactive); in assay [16], -0.107 (inactive) and -0.495 (inactive); in assay [17], -0.514 (inactive) and -0.291 (inactive); in assay [18] it was -0.372 (inactive) and -0.102 (inactive); in [19], -0.554 and -1.29. Besides, the composite z-score in [14] was -1.77 (inactive) and -0.93 (inactive); in [20], -0.191 and 0.1.

As to `COc1ccc(-c2ccc3c(n2)CCCN3CC(O)CN2CCCc3nc(-c4ccc(Br)cc4)ccc32)cc1` (stereo not given), the z-score in assay [1] is 0.261 and -0.331; in assay [2] it was 0.163 and 0.196; in assay [3] it was -0.0242 and 0.0285; in assay [4] it was -2.63 and -0.767; in assay [5], -0.393 and -0.48; in assay [6], 0.219 and -1.61. For the same compound, the z-score in [7] is -0.136 (inactive) and -0.88 (inactive); in assay [8] it was 0.553 and 0.817; in assay [9], 0.0404 and -0.331; in [10] it was -0.23 (inactive) and 0.169 (inactive); in assay [11], -0.721 and 0.465; in assay [12] it was -4.64 (inactive) and -1.56 (inactive). For the same compound, the z-score in [13] is -0.791 (inactive) and -0.334 (inactive); in assay [15], -0.139 (inactive) and -0.245 (inactive); in [16], 0.665 (inactive) and 0.0647 (inactive); in [17] it was 0.336 (inactive) and 0.725 (inactive); in assay [18], 0.191 (inactive) and 0.761 (inactive); in assay [19] it was -0.286 and -0.439. Moreover, the composite z-score in assay [14] was 0.0106 (inactive) and 0.0126 (inactive); in assay [20], 1.04 and 0.94.
